Compounds with a hit are over-represented: about 2% of the library has one in this group of screens.
Fam108B inh = Fam108B inhibition, counter-screen for RBBP9 inhibitors | recombinant Fam108B, FP-Rh probe fluorescence polarization | inhibition, % at 9.51 µM | actives 0.33% (n = 300,000) | AID 1947;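 active = inhibition above the screen mean inhibition plus 3 SD, computed separately per campaign, cut at about 18% in these data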;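 also: inhibitors lower polarization as less probe binds the enzyme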
LYPLA1 inh = blocks human lysophospholipase 1, a PME1 counter-screen | AID 2174 | O75608 | recombinant LYPLA1, FP-Rh probe fluorescence polarization | inhibition, % at 5.9 µM | actives 0.16% (n = 320,000);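 active = inhibition above the mean of all tested compounds plus 3 SD, set per campaign, cut at about 14% in these data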;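 also: inhibitors block serine hydrolase probe labeling of LYPLA1 so polarization falls; 0% = enzyme with DMSO and 100% = wells lacking LYPLA1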
GSTO1 counter = counter-screen for RBBP9 inhibitors: inhibitors of human GSTO1. P78417. recombinant GSTO1, activity-based probe fluorescence polarization. inhibition, % at 5.96 µM. actives 1.1% (n = 300,000). AID 1974;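 active = inhibition above the campaign mean inhibition plus 3 SD, cut at about 35% in these data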;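 also: 0% = GSTO1-1 with DMSO and 100% = wells lacking GSTO1-1 enzyme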
Target sequence (P78417 whole entry, looked up): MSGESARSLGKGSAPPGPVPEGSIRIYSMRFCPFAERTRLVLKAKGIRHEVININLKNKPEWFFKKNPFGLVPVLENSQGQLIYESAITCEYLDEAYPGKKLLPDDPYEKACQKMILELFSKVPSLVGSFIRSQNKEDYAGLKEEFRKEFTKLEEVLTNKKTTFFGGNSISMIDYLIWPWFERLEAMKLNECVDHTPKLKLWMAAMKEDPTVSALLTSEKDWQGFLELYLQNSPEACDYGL
PME-1 primary = PME-1 (human) inhibition; inhibition, % at 5.9 µM; actives 0.53% (n = 320,000); recombinant PME-1, FP-Rh probe fluorescence polarization;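 active = inhibition above the campaign mean of all compounds plus 3 SD, cut at about 26% in these data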;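 also: competitive labeling of PME-1 active site by serine hydrolase directed probe; 0% = PME-1 with DMSO and 100% = wells lacking PME-1 enzyme; inhibitors block probe labeling so polarization falls and inhibition rises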
PREPL inhibitor = inhibitors of human prolyl oligopeptidase-like enzyme PREPL. AID 2751. inhibition, % at 5.96 µM. actives 0.68% (n = 320,000). recombinant PREPL, fluorescence polarization activity-based probe. Q4J6C6;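 also: 0% = enzyme with DMSO and 100% = wells lacking enzyme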
LYPLA2 inh = counter-screen for PME1 inhibitors: inhibitors of human LYPLA2 | recombinant LYPLA2, FP-Rh probe fluorescence polarization | inhibition, % at 5.9 µM | actives 0.38% (n = 320,000) | AID 2177;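 active = inhibition above the screen-wide mean plus 3 SD, limit set per campaign, cut at about 26% in these data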;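 also: 0% = LYPLA2 with DMSO and 100% = wells lacking LYPLA2 enzyme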
Target sequence (O95372 whole entry, looked up): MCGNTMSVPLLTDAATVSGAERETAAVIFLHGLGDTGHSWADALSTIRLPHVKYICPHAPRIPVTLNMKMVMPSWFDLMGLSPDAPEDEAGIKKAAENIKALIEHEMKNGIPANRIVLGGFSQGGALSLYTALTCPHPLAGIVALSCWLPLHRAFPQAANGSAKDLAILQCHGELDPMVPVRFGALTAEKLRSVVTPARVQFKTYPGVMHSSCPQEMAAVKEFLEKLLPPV
PREPL inh cf = confirmation of human PREPL enzyme inhibitors; shares compounds with PREPL inhibitor; recombinant PREPL, fluorescence polarization activity probe; inhibition, % at 5.96 µM; actives 67% (n = 2,000);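 also: 0% = protein with DMSO and 100% = wells lacking protein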
Numbers without * were called inactive; . = no result shown. Rule as the data show it, unless noted: active = inhibition above about 43%; inactive = the rest.

SMILES	Fam108B inh	LYPLA1 inh	GSTO1 counter	PME-1 primary	PREPL inhibitor	LYPLA2 inh	PREPL inh cf
COc1nc(NCCN2CCOCC2)nc(Nc2ccc([N+](=O)[O-])cc2)n1	-2	0	-11	-2	47*	-8	41
COc1ccc2cc1Oc1ccc(cc1)C[C@H]1c3cc(c(OC)cc3CCN1C)Oc1c(OC)c(OC)cc3c1[C@@H](C2)N(C)CC3	.	-2	.	5	52*	-4	48*
CCOc1cc(N2CCOCC2)c(OCC)cc1NC(=O)COC(=O)CCc1c[nH]c2ccccc12	-3	-6	-10	4	76*	0	69*
Cc1ccc(SCc2cc(=O)c3c(=O)n(-c4ccccc4)[nH]c3[nH]2)cc1	5	0	-101	3	4	3	.
Cc1ccc2c3c(cccc13)-c1ccccc1C2=O	-6	7	-4	-3	20	-6	.
CCc1ccc(Nc2n[n+](-c3ccccc3)c(-c3ccc(N(CC)CC)cc3)s2)cc1	3	3	5	-7	64*	0	68*
Cc1nn(-c2ccccc2)c(N)c1N=Nc1cccnc1	-3	0	3	-2	5	-3	.
CSc1nc(C)c(CCO)c(=O)[nH]1	1	-2	-3	-1	-1	0	.
CCCCN1C(=N)N([C@@H](CCC)CN2CCC[C@H]2CN2C(N)=NC[C@H]2CC(C)C)C[C@H]1Cc1ccccc1	.	.	.	.	48*	.	49*
COc1ccc(/C=C/C(=O)NCC(=O)N/N=C(/C)c2ccc(Cl)cc2)cc1	0	0	-4	-5	0	4	.
O=C(O)Cc1c[nH]c2ccccc12	-1	-3	2	-6	12	1	.
Cc1ccc2[nH]c3c(c2c1)CN(C(=O)CN1CCCc2ccccc21)CC3	5	-5	12	3	30	-8	.
COc1ccc(C(=O)NC(=S)Nc2ccc3oc(=O)ccc3c2)cc1[N+](=O)[O-]	-12	2	-2	0	47*	16	3
O=C(C1=C[C@@H](c2ccc3c(c2)OCO3)C[C@@H](OCCCCO)O1)N1CCN(Cc2ccc3c(c2)OCO3)CC1	5	1	6	3	50*	8	49*
CCc1ccc(C(=O)C(C)OC(=O)C2COc3ccccc3O2)cc1 (centres undefined)	-2	-1	-5	0	-14	-8	.
O=S(=O)(c1ccc(SCc2ccc(Cl)cc2)nc1)N1CCCC1	.	-2	.	0	15	0	.
CC(=O)N/C(=C\c1ccccc1)C(=O)OCC(=O)Nc1ccc(C)c(S(=O)(=O)N(C)C)c1	.	.	.	.	-2	.	.
Cc1ccc(C(=O)Nc2cccc(O)c2)cc1S(=O)(=O)N1CCCCCC1	-3	-12	-9	-1	15	-6	.
COc1ccc(C(=O)N/C(=C\c2cn(C)c3ccccc23)C(=O)NCCCn2ccnc2)cc1	-1	2	1	-2	-3	7	.
Cc1[nH]c2ccccc2c1C(=O)COC(=O)c1ccc[n+]([O-])c1	-3	-1	-9	-3	6	1	.
O=C1/C(=C/c2cccc(Cl)c2)SC(=S)N1CCC(=O)N1CCCCC1CCO (centres undefined)	-11	0	-3	-7	45*	-4	44*
CC(c1ccncn1)N(C)C(=O)c1ccc2oc(Cc3ccccc3)nc2c1 (centres undefined)	-5	-4	-7	6	9	-6	.
Cc1ccc(CNC(=O)C2CCCN(c3cnccn3)C2)cc1 (centres undefined)	3	1	6	-3	9	0	.
O=C(Nc1ccc(NC(=O)N2CCN(c3ccccc3O)CC2)cc1)N1CCN(c2ccccc2O)CC1	0	-2	21	6	56*	9	52*
CN(Cc1ccccc1F)C(=O)c1ccc(Oc2ccccc2)cc1	-3	4	9	-3	16	6	.
SMILES	Fam108B inh	LYPLA1 inh	GSTO1 counter	PME-1 primary	PREPL inhibitor	LYPLA2 inh	PREPL inh cf
CCN(C(=O)CCN1C(=O)S/C(=C\c2ccccc2)C1=O)C1CCS(=O)(=O)C1 (centres undefined)	2	-2	-8	2	45*	-5	37
CC(=O)Nc1ccc(NC(=O)CSc2nnc(-c3ccco3)o2)cc1	1	-1	-5	1	4	1	.
COc1ccc(S(=O)(=O)N2CCN(CC(=O)Nc3sccc3C(N)=O)CC2)cc1OC	.	1	.	8	9	3	.
O=[N+]([O-])c1ccc(N2CCN(c3cccc(Cl)c3)CC2)cn1	1	-2	4	5	47*	-3	38
CC(NC(=O)c1ccco1)C(=O)N1CCN(c2ccccc2)CC1 (centres undefined)	1	5	4	3	-1	2	.
O=C1c2ccc(-c3ccc4c(c3)C(=O)N(CCO)C4=O)cc2C(=O)N1CCO	1	3	0	-6	9	6	.
Cc1ccc(C)c(S(=O)(=O)N/N=C2/CCCc3ccccc32)c1	-1	1	4	9	14	10	.
COc1ccc(C2=CCN3CCCCC3C2)c(-c2ccc(OC)c(OC)c2)c1 (centres undefined)	.	.	.	.	47*	.	43
CCOc1ccc(S(=O)(=O)NCCc2ccccn2)cc1	.	.	.	.	12	.	.
CCOc1ccc(NS(=O)(=O)c2cc3c4c(c2)C(C)C(=O)N4CCC3)cc1 (centres undefined)	1	2	12	9	2	9	.
Cc1ccc(Nc2nc(N)nc(CSC(=S)N3CCN(c4ccccc4)CC3)n2)cc1	-3	-11	0	-1	64*	-2	34
COc1ccc(N2CC(C(=O)N3CCCC(C)C3)CC2=O)cc1 (centres undefined)	0	0	0	5	-4	-2	.
CN1CCN(CCCNCc2cn(CCC#N)c3ccccc23)CC1	-7	3	8	1	49*	1	31
COc1ccc2c(C=Nc3c(C)n(C)n(-c4ccccc4)c3=O)c(O)n(Cc3ccco3)c(=O)c2c1	7	-1	19	10	56*	-1	37
CCc1ccc(-c2cc(C)no2)cc1S(=O)(=O)N1CCCN(Cc2ccc(F)cc2)C1	0	-2	-1	0	-14	-6	.
Cc1ccc(S(=O)(=O)N(C)C)cc1NC(=O)C(C)OC(=O)C1CCC1 (centres undefined)	.	.	.	.	1	.	.
C[C@H](CO)N1C[C@H](C)[C@@H](CN(C)Cc2ccncc2)Oc2c(NS(=O)(=O)c3ccc(Cl)cc3)cccc2C1=O	.	.	.	.	48*	.	45*
CC1=C(C#N)C(NC(=O)c2cccc(Cl)c2)(C(F)(F)F)C(=O)N1 (centres undefined)	3	1	4	-5	-7	-1	.

Screening results as filed in PubChem.
